Six compounds from PubChem BioAssay (EPA / NIEHS) can be followed below.

Conditions in all cases: mRNA level, 48 h; actives raise or lower the signal
Read-out in assay [1]: growth arrest and DNA damage 45 (GADD45A), GADD45A (gene 1647)
Nature of the assay: LTEA_HepaRG_GADD45A: Life Technologies and Expression Analysis (LTEA) Assay for growth arrest and DNA damage 45 (GADD45A) using HepaRG (AID 2283458). The method in brief:
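GADD45A expression was measured by TaqMan qRT-PCR against three housekeeping genes (ACTB, GAPDH, POLR2A) after 48 h treatment of HepaRG cells. Eight-point half-log series up to 100 uM in 0.5% DMSO, run in duplicate.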

Read-out in assay [2]: Forkhead box O3 (FOXO3), FOXO3 (gene 2309)
Description: LTEA_HepaRG_FOXO3: Life Technologies and Expression Analysis (LTEA) Assay for Forkhead box O3 (FOXO3) using HepaRG (AID 2283459). The method in brief:
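FOXO3 transcript measured by qRT-PCR (normalized to ACTB, GAPDH, POLR2A) after 48 h exposure of HepaRG cells in serum-free induction medium. Duplicates, eight half-log concentrations up to 100 uM, 0.5% DMSO; gain or loss fitted against DMSO.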

Read-out in assay [3]: ABC Transporter (ABCB1), ABCB1 (gene 5243)
Description: LTEA_HepaRG_ABCB1: Life Technologies and Expression Analysis (LTEA) Assay for ABC Transporter (ABCB1) using HepaRG (AID 2283460). The method in brief: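 ABCB1 transcript level measured by TaqMan qRT-PCR against three housekeeping genes after 48 h chemical exposure of differentiated HepaRG cells. Top concentration 100 uM, half-log steps, eight points, 0.5% DMSO vehicle; bidirectional fit relative to DMSO.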

Read-out in assay [4]: growth arrest and DNA damage 45 (GADD45B), GADD45B (gene 4616)
Nature of the assay: LTEA_HepaRG_GADD45B: Life Technologies and Expression Analysis (LTEA) Assay for growth arrest and DNA damage 45 (GADD45B) using HepaRG (AID 2283461). Summed up:
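Values are bidirectional concentration-response fits against 0.5% DMSO controls. Underlying data: qRT-PCR mRNA levels in human HepaRG liver cells treated 48 h in serum-free induction medium, eight concentrations topping at 100 uM.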

Read-out in assay [5]: ABC Transporter (ABCC3), ABCC3 (gene 8714)
Nature of the assay: LTEA_HepaRG_ABCC3: Life Technologies and Expression Analysis (LTEA) Assay for ABC Transporter (ABCC3) using HepaRG (AID 2283462). Summed up:
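Differentiated HepaRG liver cells receive test chemicals at eight concentrations (max 100 uM) for 48 h. Expression of ABCC3 is quantified by qRT-PCR against ACTB, GAPDH and POLR2A, and activity is fitted in both directions against the DMSO control.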

Read-out in assay [6]: ABC Transporter (ABCB11), ABCB11 (gene 8647)
Nature of the assay: LTEA_HepaRG_ABCB11: Life Technologies and Expression Analysis (LTEA) Assay for ABC Transporter (ABCB11) using HepaRG (AID 2283463). The method in brief:
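ABCB11 transcript levels quantified by TaqMan qRT-PCR against three housekeeping genes after 48 h chemical exposure of HepaRG cultures. Concentrations up to 100 uM in half-log steps, 0.5% DMSO vehicle; both induction and suppression scored.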

Read-out in assay [7]: ABC Transporter (ABCC2), ABCC2 (gene 1244)
Description: LTEA_HepaRG_ABCC2: Life Technologies and Expression Analysis (LTEA) Assay for ABC Transporter (ABCC2) using HepaRG (AID 2283464). The method in brief:
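Gene expression of ABCC2 was determined by qRT-PCR in HepaRG cells exposed 48 h to chemicals (highest 100 uM, half-log dilutions). Activity was fitted in both directions relative to 0.5% DMSO vehicle.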

Read-out in assay [8]: ATP-citrate lyase (ACLY), ACLY (gene 47)
Description: LTEA_HepaRG_ACLY: Life Technologies and Expression Analysis (LTEA) Assay for ATP-citrate lyase (ACLY) using HepaRG (AID 2283466). The method in brief: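 ACLY mRNA quantified by qRT-PCR on Fluidigm arrays against three housekeeping genes, after 48 h chemical treatment of HepaRG cells (top concentration 100 uM, half-log steps, 0.5% DMSO vehicle). Up- or down-regulation fitted relative to DMSO.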

Read-out in assay [9]: Peroxisomal acyl-coenzyme A oxidase 1 (ACOX1) gene, ACOX1 (gene 51)
Nature of the assay: LTEA_HepaRG_ACOX1: Life Technologies and Expression Analysis (LTEA) Assay for Peroxisomal acyl-coenzyme A oxidase 1 (ACOX1) gene using HepaRG (AID 2283467). The method in brief:
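ACOX1 transcript levels were quantified by TaqMan qRT-PCR against three housekeeping genes after 48 h chemical exposure of differentiated human HepaRG cells. Exposure used eight half-log steps topping at 100 uM, 0.5% DMSO vehicle, in duplicate. Bidirectional curve fits were made relative to DMSO.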

Read-out in assay [10]: Alkaline Phosphatase, Placental (ALPP) gene, ALPP (gene 250)
Nature of the assay: LTEA_HepaRG_ALPP: Life Technologies and Expression Analysis (LTEA) Assay for Alkaline Phosphatase, Placental (ALPP) gene using HepaRG (AID 2283468). Summed up:
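Expression of ALPP was quantified by qRT-PCR against three housekeeping genes in human HepaRG cultures treated for 48 h with an eight-point concentration series up to 100 uM. Activity in either direction was fitted relative to 0.5% DMSO.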

Read-out in assay [11]: Bcl-2 (BAD) gene, BAD (gene 572)
Nature of the assay: LTEA_HepaRG_BAD: Life Technologies and Expression Analysis (LTEA) Assay for Bcl-2 (BAD) gene using HepaRG (AID 2283469). Summed up: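 Read-out: qRT-PCR of BAD mRNA, normalized to three housekeeping genes. Human HepaRG cultures got 48 h chemical exposure in 0.5% DMSO, duplicate eight-point half-log series topping at 100 uM. Gain or loss of signal fitted versus DMSO vehicle.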

Read-out in assay [12]: Bcl-2 (BAX) gene, BAX (gene 581)
Nature of the assay: LTEA_HepaRG_BAX: Life Technologies and Expression Analysis (LTEA) Assay for Bcl-2 (BAX) gene using HepaRG (AID 2283470). The method in brief:
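Gene expression measured by Fluidigm qRT-PCR with three housekeeping genes for normalisation. HepaRG cells, plated 48 h beforehand, treated 48 h at up to 100 uM (8-point, half-log) in 0.5% DMSO. Bidirectional fitting versus DMSO.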

Read-out in assay [13]: adenosine kinase (ADK) gene, ADK (gene 132)
Description: LTEA_HepaRG_ADK: Life Technologies and Expression Analysis (LTEA) Assay for adenosine kinase (ADK) gene using HepaRG (AID 2283471). Summed up:
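ADK expression quantified by qRT-PCR, normalised to three housekeeping genes, after 48 h exposure of HepaRG cells to eight concentrations (top 100 uM, half-log steps, duplicate, 0.5% DMSO). Up- or down-regulation fitted relative to vehicle.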

Read-out in assay [14]: Alpha-fetoprotein (AFP) gene, AFP (gene 174)
Nature of the assay: LTEA_HepaRG_AFP: Life Technologies and Expression Analysis (LTEA) Assay for Alpha-fetoprotein (AFP) gene using HepaRG (AID 2283472). Summed up: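 AFP transcript measured by TaqMan qRT-PCR with three housekeeping genes for normalization, after 48 h chemical treatment of HepaRG cells (top 100 uM, half-log steps, 0.5% DMSO). Gain or loss fitted against vehicle.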

Read-out in another assay: BCL2L11 (gene 10018)
Description: LTEA_HepaRG_BCL2L11: Life Technologies and Expression Analysis (LTEA) Assay for Bcl-2 (BCL2L11) gene using HepaRG (AID 2283473). The method in brief:
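Cells were plated, cultured 48 h, switched to serum-free induction medium, then dosed in duplicate for 48 h at eight half-log concentrations up to 100 uM. Lysates underwent RNA isolation and TaqMan qRT-PCR; gain or loss versus DMSO was fitted.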

Read-out in assay [15]: Apolipoprotein A-V (APOA5) gene, APOA5 (gene 116519)
Description: LTEA_HepaRG_APOA5: Life Technologies and Expression Analysis (LTEA) Assay for Apolipoprotein A-V (APOA5) gene using HepaRG (AID 2283474). The method in brief:
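Human liver HepaRG cells are treated 48 h with test chemicals (100 uM top, half-log dilutions, 0.5% DMSO). APOA5 mRNA induction or loss is measured by qRT-PCR relative to vehicle.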

Read-out in assay [16]: Apoptosis regulator Bcl-2 (Homo sapiens) (UniProt P10415)
Nature of the assay: LTEA_HepaRG_BCL2: Life Technologies and Expression Analysis (LTEA) Assay for Bcl-2 gene using HepaRG (AID 2283475). The method in brief: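 qRT-PCR of BCL2 transcript, normalized to three housekeeping genes (ACTB, GAPDH, POLR2A), after 48 h chemical exposure of HepaRG cells; concentrations top 100 uM with half-log dilutions, 0.5% DMSO vehicle, duplicates; changes up or down fitted relative to vehicle.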

Read-out in assay [17]: Bcl-2 (BID) gene, BID (gene 637)
Nature of the assay: LTEA_HepaRG_BID: Life Technologies and Expression Analysis (LTEA) Assay for Bcl-2 (BID) gene using HepaRG (AID 2283476). Summed up:
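Duplicate 48 h treatments of HepaRG cells in serum-free induction medium spanned 100 uM downward in half-log steps, 0.5% DMSO. Transcript change quantified by qRT-PCR against three housekeeping genes, fitted up or down versus DMSO.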

Read-out in assay [18]: Broad substrate specificity ATP-binding cassette transporter ABCG2 (Homo sapiens) (UniProt Q9UNQ0)
Nature of the assay: LTEA_HepaRG_ABCG2: Life Technologies and Expression Analysis (LTEA) Assay for ABC Transporter (ABCG2) using HepaRG (AID 2283465). The method in brief: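 ABCG2 transcript was quantified by TaqMan qRT-PCR against three housekeeping genes in HepaRG cells. Cells were treated in duplicate for 48 h across an 8-point half-log series up to 100 uM, with 0.5% DMSO vehicle. Gain or loss versus DMSO was fit.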

Read-out in a further assay: Caspase-3 (Homo sapiens) (UniProt P42574)
Description: LTEA_HepaRG_CASP3: Life Technologies and Expression Analysis (LTEA) Assay for cysteine-aspartic acid protease (CASP3) using HepaRG (AID 2283477). The method in brief:
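In HepaRG liver cells dosed for 48 h at up to 100 uM (eight-point, duplicate), CASP3 expression changes are scored by qRT-PCR. Activity is fitted in both directions with 0.5% DMSO as baseline.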

Active and inactive are the calls of the source. Rule for the calls: active = hit-call score of the fitted dose curve at least 0.9, where 1 is the maximum; inactive = score below 0.9.

Apoptosis regulator Bcl-2 (Homo sapiens), sequence (P10415 whole entry, looked up): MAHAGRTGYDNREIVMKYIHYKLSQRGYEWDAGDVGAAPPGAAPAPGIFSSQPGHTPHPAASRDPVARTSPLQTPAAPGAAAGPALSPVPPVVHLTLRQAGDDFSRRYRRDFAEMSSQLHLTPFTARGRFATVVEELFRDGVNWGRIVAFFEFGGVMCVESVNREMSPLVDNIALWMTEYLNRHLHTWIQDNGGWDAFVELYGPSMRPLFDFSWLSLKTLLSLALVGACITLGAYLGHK
Broad substrate specificity ATP-binding cassette transporter ABCG2 (Homo sapiens), sequence (Q9UNQ0 whole entry, looked up): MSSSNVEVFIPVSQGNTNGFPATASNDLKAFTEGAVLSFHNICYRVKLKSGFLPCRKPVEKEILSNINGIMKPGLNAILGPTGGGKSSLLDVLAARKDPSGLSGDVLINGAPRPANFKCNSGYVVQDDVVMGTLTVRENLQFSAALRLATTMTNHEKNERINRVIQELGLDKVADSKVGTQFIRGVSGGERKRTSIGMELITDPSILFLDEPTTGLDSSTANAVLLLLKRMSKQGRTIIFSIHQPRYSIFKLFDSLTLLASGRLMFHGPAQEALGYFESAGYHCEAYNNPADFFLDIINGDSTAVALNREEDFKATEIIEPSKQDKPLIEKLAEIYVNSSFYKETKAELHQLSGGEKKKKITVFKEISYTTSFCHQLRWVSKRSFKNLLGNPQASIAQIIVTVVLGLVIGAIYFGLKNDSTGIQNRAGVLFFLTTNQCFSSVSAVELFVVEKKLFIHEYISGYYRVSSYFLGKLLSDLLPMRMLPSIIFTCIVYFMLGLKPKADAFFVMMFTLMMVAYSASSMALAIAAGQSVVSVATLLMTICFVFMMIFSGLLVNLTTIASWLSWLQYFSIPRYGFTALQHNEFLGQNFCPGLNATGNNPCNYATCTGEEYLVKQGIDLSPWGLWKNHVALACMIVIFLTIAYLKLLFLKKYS
Caspase-3 (Homo sapiens), sequence (P42574 whole entry, looked up): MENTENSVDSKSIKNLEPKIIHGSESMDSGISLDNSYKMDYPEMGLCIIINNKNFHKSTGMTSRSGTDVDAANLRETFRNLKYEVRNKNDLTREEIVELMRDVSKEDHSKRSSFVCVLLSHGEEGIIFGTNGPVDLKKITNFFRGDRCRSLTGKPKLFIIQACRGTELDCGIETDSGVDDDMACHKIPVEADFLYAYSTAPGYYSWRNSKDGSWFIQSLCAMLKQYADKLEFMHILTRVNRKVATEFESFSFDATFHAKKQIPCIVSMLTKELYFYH

On to `C=CN1CCCC1=O`, for which the compound was called inactive in assay [1], in assay [2], in assay [3], in assay [4], in assay [5] and in assay [6]. The compound was classed as inactive in assay [7], in [8], in assay [9], in assay [10], in assay [11] and in [12]. For the same compound, the outcome (in assay [13]; in assay [14]; in the assay with BCL2L11 (gene 10018); in assay [15]; in assay [16]; in assay [17]) was inactive.

In the case of `OC[C@H]1O[C@@](CO)(O[C@H]2O[C@H](CO)[C@@H](O)[C@H](O)[C@H]2O)[C@@H](O)[C@@H]1O`, the outcome in assay [1], in [2], in [3], in [4], in assay [5] and in assay [6] was inactive. Moreover, the call in [7], in assay [18], in assay [8], in [9], in [10] and in assay [11] was inactive. In addition, the compound was classed as inactive (in assay [12]; in assay [13]; in [14]; in the assay with BCL2L11 (gene 10018); in assay [15]; in [16]). For the same compound, the call (in assay [17]; with Caspase-3 (Homo sapiens)) was inactive.

As to `CCCCCCOC(=O)CC(CC(=O)OCCCCCC)(OC(=O)CCC)C(=O)OCCCCCC`, the outcome in assay [1], in assay [2], in assay [3], in assay [4], in assay [5] and in [6] was inactive. The compound was called inactive in assay [7], in assay [18], in [9], in [10], in [11] and in assay [12]. Besides, the call (in [13]; in assay [14]; with BCL2L11 (gene 10018); in assay [15]; in [16]; in assay [17]) was inactive.

Consider `c1ccc2c(c1)-c1cccc3c1c-2cc1ccccc13`, for which the compound was called inactive in assay [1], in assay [18], in assay [10], in assay [11], in [12] and in assay [17]. For the same compound, the AC50 is 4.9 µM (active) in [2]; 15.5 µM (active) in assay [3]; 11.3 µM (active) in [4]; 21 µM (active) in assay [5]; 15.1 µM (active) in assay [6]; 13.8 µM (active) in assay [7]. Moreover, the AC50 in assay [8] was 3.88 µM (active); in assay [9] it was 15.9 µM (active); in assay [13], 12.3 µM (active); in assay [14], 17.2 µM (active); in the assay with BCL2L11 (gene 10018) it was 12.5 µM (active); in assay [15] it was 13.4 µM (active). In addition, the values for the AC50 (in [16]; in the assay with Caspase-3 (Homo sapiens)) were 6 µM (active) and 13.5 µM (active), respectively.

As for `CC[C@H](C)C(=O)O[C@H]1C[C@H](O)C=C2C=C[C@H](C)[C@H](CC[C@@H](O)C[C@@H](O)CC(=O)O)[C@H]21`, the outcome in assay [1], in [2], in assay [3], in [4], in [5] and in assay [6] was inactive. The result in assay [7], in assay [18], in [9], in assay [10], in assay [11] and in assay [12] was inactive. In addition, the call (in assay [13]; in [14]; in the assay with BCL2L11 (gene 10018); in assay [15]; in assay [16]; in assay [17]) was inactive.

Turning to `OCCOCCOCCO`, the outcome in assay [1], in assay [2], in assay [4], in assay [5], in assay [6] and in [7] was inactive. Also, the call in assay [18], in [9], in [10], in assay [11], in assay [12] and in assay [13] was inactive. Further, the call (in [14]; with BCL2L11 (gene 10018); in [15]; in [16]; in assay [17]) was inactive. Further, the AC50 in [3] was 0.115 µM (active).
